Data on 37 molecules can be found in PubChem BioAssay (NCI).

A short description of assay [1]: NCI Yeast Anticancer Drug Screen. Data for the rad50 strain (AID 155).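 Also: 0% = growth of vehicle-only cultures of the same strain.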 As to conditions: S. cerevisiae rad50 strain growth inhibition; at 50.0 µM; active compounds read high. The method in brief: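 Relative growth inhibition (compound vs vehicle) was measured in yeast with a defined repair-gene alteration.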
Assay [2] can be described thus: NCI Yeast Anticancer Drug Screen. Data for the mec2-1 strain (AID 157). To be noted: S. cerevisiae mec2-1 strain, at 50.0 µM, active compounds read high. An outline of the steps:
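Readout is yeast growth inhibition, normalised to vehicle-treated controls, in the mec2-1 strain exposed to compound.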

A short description of assay [3]: NCI Yeast Anticancer Drug Screen. Data for the sgs1 mgt1 strain (AID 161).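 Also: 0% = growth of cultures given vehicle only.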 As to conditions: S. cerevisiae sgs1 mgt1 strain, at 50.0 µM, active compounds read high. An outline of the steps:
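Percent growth inhibition was derived by comparing compound-exposed mutant yeast with vehicle-exposed cultures. The strain carries alterations in DNA damage repair.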

Assay [4] can be described thus: NCI Yeast Anticancer Drug Screen. Data for the cln2 rad14 strain (AID 165).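 Also: 0% = growth equal to vehicle treated cultures.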 To be noted: S. cerevisiae cln2 rad14 strain, at 50.0 µM, active compounds read high. The method in brief: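 Relative to vehicle controls, growth inhibition of compound-treated cln2 rad14 yeast was recorded.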
Assay [5] is described as follows: NCI Yeast Anticancer Drug Screen. Data for the bub3 strain (AID 167). As to conditions: S. cerevisiae bub3 mutant strain, at 50.0 µM, active compounds read high. An outline of the steps:
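Screening used yeast with an engineered genetic alteration affecting cell cycle control. Compound-exposed cultures were compared with vehicle cultures, and reduced growth was taken as inhibition.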

Assay [6] can be described thus: NCI Yeast Anticancer Drug Screen. Data for the mlh1 rad18 strain (AID 175). To be noted: S. cerevisiae mlh1 rad18 strain growth inhibition; at 50.0 µM; active compounds read high. An outline of the steps:
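Test agents were incubated with a yeast strain of defined genotype (DNA damage repair defect). Inhibition of growth was derived by comparison with vehicle-exposed cultures.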

SMILES strings stand for the structures. This is part of a sample that, as a whole, favours compounds with a hit. Of some 79,000 tested, about 15% had one in any assay. Unmarked numbers belong to inactive results. Calls of active or inactive are those of the source. Rule as the data show it: active = growth inhibition above about 70%; inactive = the rest.

Regarding `CC(O)C(=O)N1CCCCC1` (configuration not stated), the growth inhibition in assay [1] was 13.7%; in assay [2] it was 9.5%; in assay [3], -3.95%; in assay [4] it was -8.35%; in assay [5], 10.6%; in assay [6], -23.1%.

In the case of `O=[N+]([O-])c1ccc2c(c1)Cc1cccc([N+](=O)[O-])c1-2`, the growth inhibition was 2% in assay [1]; -2.1% in assay [2]; 0.25% in assay [3]; -21.9% in assay [4]; -5.9% in assay [5]; 9.5% in assay [6].

In the case of `O=C(O)CO.[NH2-].[NH2-].[Pt+2]`, the growth inhibition in assay [1] is -10.1%; in assay [2], -17.8%; in assay [3], -4.85%; in assay [4] it was -14.9%; in assay [5] it was -20.2%; in assay [6], -18.2%.

`Nc1cccc(OCC(O)CN2CCN(c3ccccc3)CC2)c1` (configuration not stated): the growth inhibition was 3.7% in assay [1]; 8.6% in assay [2]; 0.1% in assay [3]; -2.55% in assay [4]; -1% in assay [5]; 14.7% in assay [6].

Regarding `COC(=O)C(C)(C)N=CN(C)C`, the growth inhibition in assay [1] was -19.7%; in assay [2], 13.1%; in assay [3] it was -7.8%; in assay [4] it was 15.5%; in assay [5] it was -27.9%; in assay [6], 3.55%.

For the molecule `CCCCCC[C@@H](O)C/C=C\CCCCCCCC(=O)OCC(C)O` (some centres not stated), the growth inhibition is 22.1% in assay [1]; -2.35% in assay [2]; 8.9% in assay [3]; -30.6% in assay [4]; -2.85% in assay [5]; -20.4% in assay [6].

Regarding `CCCCCCCCCCCCCCCC(=O)O`, the growth inhibition in assay [1] was -12.9%; in assay [2], -34.1%; in assay [3], -18.9%; in assay [4], -2.9%; in assay [5], -29.8%; in assay [6], -34.9%.

On to `c1ccc(C2=C(c3ccccc3)c3ccccc3C2)cc1`, for which the growth inhibition in assay [1] was 0.3%; in assay [2], -7.3%; in assay [3], 8.55%; in assay [4], 0.35%; in assay [5], -8.85%; in assay [6], -9.35%.

As to `C/C=C/C(=O)Oc1ccccc1/C=C/C(=O)CCCCCC`, the growth inhibition in assay [1] is 15.2%; in assay [2], 11.1%; in assay [3], 23.6%; in assay [4], 8.25%; in assay [5] it was 10.9%; in assay [6], 10.9%.

On to `COC(=O)c1cc2c(cc1N=Cc1ccccc1Cl)OCO2`, for which the growth inhibition in assay [1] is 0.45%; in assay [2], 4.3%; in assay [3], 12.1%; in assay [4] it was -1.65%; in assay [5], -0.85%; in assay [6] it was 6.35%.

Take `COC(=O)C1(C)CCCC2(C)C3=CC(O)C4(C(C)C)OC4C3(O)CCC12` (configuration not stated): the growth inhibition in assay [1] was -9.4%; in assay [2] it was -41.6%; in assay [3] it was -8.15%; in assay [4] it was 5.65%; in assay [5], -21.9%; in assay [6] it was -8.2%.

Consider `O=C1CCCC1C(=O)c1ccccc1.O=C1CCCC1C(=O)c1ccccc1.[Cu]` (configuration not stated), for which the growth inhibition in assay [1] was 70.9% (active); in assay [2] it was 22.1%; in assay [3], 88.5% (active); in assay [4] it was 23.7%; in assay [5], -2%; in assay [6] it was 52.9%.

With `O=C(O)CC(Sc1ccccc1)c1ccccc1` (configuration not stated), the growth inhibition in assay [1] was 12.9%; in assay [2] it was -9.2%; in assay [3], -2.8%; in assay [4], 32%; in assay [5] it was 45.7%; in assay [6] it was 7.7%.

As for `Nc1ccc2ccccc2c1N=Nc1ccc(/C=C/c2ccc(N=Nc3c(N)ccc4ccccc34)cc2S(=O)(=O)O)c(S(=O)(=O)O)c1`, the growth inhibition was 23.4% in assay [1]; 18.2% in assay [2]; 62% in assay [3]; 7.1% in assay [4]; 31.9% in assay [5]; 53.4% in assay [6].

Consider `CC(=O)c1cc([N+](=O)[O-])c(O)cc1O`, for which the growth inhibition is 36.1% in assay [1]; 2.25% in assay [2]; 18.1% in assay [3]; -16.8% in assay [4]; 25.9% in assay [5]; 41% in assay [6].

Turning to `CCCCN(CCCC)C(=N)c1cccc(OC)c1`, the growth inhibition in assay [1] was -7.9%; in assay [2], -13.4%; in assay [3] it was -7.35%; in assay [4] it was -15.3%; in assay [5], 2.75%; in assay [6], -17.9%.

Turning to `O=C(Nc1nc2ccc([N+](=O)[O-])cc2s1)C(=O)C(C(=O)c1ccncc1)C1OC(=O)c2ccccc21` (configuration not stated), the growth inhibition was 24.1% in assay [1]; 9.25% in assay [2]; -19.5% in assay [3]; 39.2% in assay [4]; 49.8% in assay [5]; 27.3% in assay [6].

With `CN(C)c1ccccc1C1CCCCCC1O` (configuration not stated), the growth inhibition in assay [1] was 15.8%; in assay [2], 6.1%; in assay [3], 17.9%; in assay [4], 20.1%; in assay [5], -22.3%; in assay [6], 8.95%.

Regarding `CCOC(=O)C(=O)Nc1c(C)cccc1CC`, the growth inhibition in assay [1] was 0.15%; in assay [2] it was -4.1%; in assay [3], -5.05%; in assay [4], -16.4%; in assay [5], 6.2%; in assay [6], -1.05%.

For `O=C(O)C1CCC(=O)N1Cc1ccccc1` (configuration not stated), the growth inhibition in assay [1] was 1.35%; in assay [2], -5.5%; in assay [3], -7.75%; in assay [4], -18%; in assay [5], -7.05%; in assay [6], -8.35%.

As to `CC(=O)O[C@H]1C(=O)[C@]2(C)[C@@H](OC(=O)OCCC(O)CO)C[C@H]3OC[C@@]3(OC(C)=O)[C@H]2[C@H](OC(=O)c2ccccc2)[C@]2(O)C[C@H](OC(=O)[C@H](O)[C@@H](NC(=O)c3ccccc3)c3ccccc3)C(C)=C1C2(C)C` (some centres not stated), the growth inhibition in assay [1] was 1.65%; in assay [2], -7.2%; in assay [3], 2.25%; in assay [4], 3.95%; in assay [5] it was -19.2%; in assay [6], -0.35%.

In the case of `COc1cccc(N)c1`, the growth inhibition in assay [1] is 4.6%; in assay [2] it was -11.8%; in assay [3], -6.65%; in assay [4] it was -2.75%; in assay [5], -4.95%; in assay [6], -10.2%.

Take `CCC[CH2][Sn]([C]#[C][Sn]([CH2]CCC)([CH2]CCC)[CH2]CCC)([CH2]CCC)[CH2]CCC`: the growth inhibition in assay [1] is 99.6% (active); in assay [2], 98.8% (active); in assay [3], 99.5% (active); in assay [4], 99.2% (active); in assay [5] it was 99.3% (active); in assay [6] it was 99.4% (active).

Consider `O=C1CSC(=NCCN=C2NC(=O)CS2)N1`, for which the growth inhibition is 10.5% in assay [1]; 18.3% in assay [2]; 9.25% in assay [3]; 1.6% in assay [4]; 15.1% in assay [5]; 28.2% in assay [6].

Take `Cc1c(C(=O)CC(=O)C(=O)Nc2cc(Cl)ccc2Cl)[n+](=O)c2ccccc2n1[O-]`: the growth inhibition in assay [1] is -7.35%; in assay [2], 1.9%; in assay [3], -40.2%; in assay [4] it was 16.2%; in assay [5] it was 1.1%; in assay [6], 1.65%.

`CSc1nc2c(c(=O)[nH]1)CC(=O)N2`: the growth inhibition in assay [1] was 0.35%; in assay [2] it was -5.75%; in assay [3] it was -7.25%; in assay [4] it was -33.6%; in assay [5] it was -12.2%; in assay [6], -3.1%.

`COc1ccccc1-c1nc2ccccc2c(=O)[nH]1`: the growth inhibition was 12.8% in assay [1]; -25.9% in assay [2]; -14.1% in assay [3]; 8.5% in assay [4]; 6.4% in assay [5]; 2.25% in assay [6].

With `Cc1nc(Nc2ccc([N+](=O)[O-])cc2)sc1C(=O)/C=C/c1ccc(N(C)C)cc1`, the growth inhibition was 5.1% in assay [1]; -6.85% in assay [2]; 5.6% in assay [3]; 16.2% in assay [4]; 18.6% in assay [5]; -1.1% in assay [6].

In the case of `O=C(N/N=C/c1ccccn1)c1ccccc1`, the growth inhibition in assay [1] is -1.2%; in assay [2], 23.6%; in assay [3] it was 10.7%; in assay [4], 19.1%; in assay [5], 13.3%; in assay [6], 3.55%.

As to `O=C(CN(c1ccc(S(=O)(=O)O)cc1)c1ccc(S(=O)(=O)O)cc1)Nn1cnc2ccc(S(=O)(=O)N(c3ccc(S(=O)(=O)O)cc3)c3ccc(S(=O)(=O)O)cc3)cc2c1=O`, the growth inhibition in assay [1] was 29.1%; in assay [2] it was 6.15%; in assay [3], 31.2%; in assay [4] it was 19.2%; in assay [5] it was 26%; in assay [6] it was 34.1%.

As to `CCOC(=O)Nc1cccc(Cl)c1`, the growth inhibition in assay [1] is 10.9%; in assay [2], -2.45%; in assay [3], 18.9%; in assay [4], 9.65%; in assay [5], -7.35%; in assay [6] it was 22.1%.

Regarding `CC(=O)Nc1c(C)ccc(C)c1C(=O)O`, the growth inhibition is 3.65% in assay [1]; -0.7% in assay [2]; 8.25% in assay [3]; 1.15% in assay [4]; 13.8% in assay [5]; 11.8% in assay [6].

Consider `CC(=O)N(C(C)=O)c1ccc2c(c1)Cc1ccccc1-2`, for which the growth inhibition in assay [1] is 14.9%; in assay [2], -12.9%; in assay [3], 17.4%; in assay [4] it was 3.85%; in assay [5] it was 35.3%; in assay [6], 15.1%.

For the molecule `NC(=Nc1ccc(S(=O)(=O)Nc2cnccn2)cc1)/N=C(/N)Nc1ccc(Br)cc1`, the growth inhibition in assay [1] is 4.2%; in assay [2], 3.9%; in assay [3], 15.7%; in assay [4], -4.65%; in assay [5], -5.65%; in assay [6], 27.1%.

Take `Cc1ccccc1N=Cc1ccccc1O.[Co]`: the growth inhibition was 12.2% in assay [1]; 11.2% in assay [2]; 27.4% in assay [3]; -17.4% in assay [4]; 0.3% in assay [5]; 32% in assay [6].

With `CN(C)c1nc(Cl)c2c(-c3ccccc3)c(-c3ccccc3)oc2n1`, the growth inhibition in assay [1] is -0.6%; in assay [2], 3%; in assay [3] it was 10.5%; in assay [4], 16.1%; in assay [5], 24.6%; in assay [6], -25.1%.

Turning to `Cc1cc2c(=O)[nH]c(=S)[nH]c2cn1`, the growth inhibition in assay [1] is 8%; in assay [2], 7%; in assay [3] it was -11.4%; in assay [4], -0.35%; in assay [5], 6.8%; in assay [6], -3.6%.
